Measured values taken from ChEMBL document CHEMBL3988442, “University of Dundee, Small-Polar-MMV Screening Library” (2021).

Legend:
[1] = target: T1, Aspartate--tRNA(Asp/Asn) ligase (Mycobacterium tuberculosis (strain ATCC 25618 / H37Rv)) (UniProt P9WFW3); assay: Assay for Asp RNA synthetase-1 from Mycobacterium tuberculosis; format: functional; set-up: scale not given: direction of the effect not stated beside the values; details: 30 µM; further: in the data most compounds retested in dose-response had high values
T1 sequence (whole entry): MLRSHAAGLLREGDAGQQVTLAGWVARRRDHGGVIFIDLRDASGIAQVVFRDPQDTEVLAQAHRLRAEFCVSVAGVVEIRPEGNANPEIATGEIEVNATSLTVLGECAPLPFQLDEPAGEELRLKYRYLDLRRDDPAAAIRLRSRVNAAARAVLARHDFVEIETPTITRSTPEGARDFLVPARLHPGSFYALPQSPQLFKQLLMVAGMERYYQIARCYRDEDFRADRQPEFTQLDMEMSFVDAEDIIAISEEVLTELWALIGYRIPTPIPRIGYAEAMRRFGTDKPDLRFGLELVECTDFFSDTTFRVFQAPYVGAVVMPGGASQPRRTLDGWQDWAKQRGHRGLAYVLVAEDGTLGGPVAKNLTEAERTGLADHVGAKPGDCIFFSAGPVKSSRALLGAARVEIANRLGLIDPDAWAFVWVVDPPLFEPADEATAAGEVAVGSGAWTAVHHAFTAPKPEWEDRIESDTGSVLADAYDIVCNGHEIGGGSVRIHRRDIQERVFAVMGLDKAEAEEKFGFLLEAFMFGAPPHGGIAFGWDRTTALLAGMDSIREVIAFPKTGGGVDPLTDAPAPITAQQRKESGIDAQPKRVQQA

[2] = target: Shiga toxin 2 (Escherichia coli O157:H7) (UniProt P09385+P09386); assay: E. coli 0.157:H7 Shiga Toxin SOP - stx2 screening assay; format: functional; set-up: scale not given: direction of the effect not stated beside the values; details: 30 µM

Row | SMILES | Percent Effect [1] [%] | Percent Effect [2] [%]
1 | CCC(=O)N1CCC(O)(c2ncc(OC)nc2OC)CC1 | 1.66 | 16.1
2 | O=C(c1cn(-c2cc(N3CCSCC3)ncn2)cn1)N1CCSCC1 | -8.02 | 1.44
3 | Cc1ccccc1N1CCCN(C(=O)CCCS(N)(=O)=O)CC1 | 6.58 | -25.7
4 | Cc1ccc2oc(C(=O)N3CCCC(n4nc(C)cc4C)C3)cc2n1 (stereo unspecified) | -3.54 | 1.89
5 | CN(Cc1ccc2c(c1)OCO2)Cc1nc2c(cnn2C)c(=O)[nH]1 | -0.843 | 27.6
6 | Cc1noc([C@@]23CCO[C@@H]2CCN(C(=O)C2CCOCC2)C3)n1 | 0.117 | -4.33
7 | CN1CCN(c2cc(CNC(=O)c3ccc(=O)[nH]n3)ccn2)CC1 | -0.544 | -57.8
8 | CCN1CCn2nc(CCC(=O)N3CCCC3)cc2C1 | -0.386 | -5.54
9 | CN(C(=O)Cn1nc(-c2ccc(F)cc2)oc1=O)C1CCS(=O)(=O)C1 (stereo unspecified) | 4.6 | -7.66
10 | COCC(=O)N1CC[C@H]2C[C@@H](c3nnc(C4CC4)o3)O[C@@H]2C1 | -1.34 | -18.9
11 | Cc1cccc(C2(CNC(=O)CCNS(C)(=O)=O)CCCC2)c1 | -6.94 | -8.2
12 | Cc1nc(CN2C[C@@H]3CN(C(=O)C4CC4)C[C@@H]3C2=O)cs1 | -6.04 | -17.6
13 | Cc1cc(NC(=O)CN2CCCC2c2noc(C3CC3)n2)no1 (stereo unspecified) | 0.92 | -26.9
14 | Cc1nc(N2CCCC2)nc2c1CN(C(C)C)CC2 | 1.86 | -13.3
15 | Cc1nc(COC[C@@H]2CC[C@H]3[C@H](CCN3S(C)(=O)=O)O2)cs1 | 6.16 | 1.49
16 | CCc1c(C(=O)N2CCCN(C(C)=O)CC2)cnn1C(C)(C)C | 0.899 | 3.41
17 | CC(NC(=O)CCC(=O)c1cccs1)c1nnc2n1CCCCC2 (stereo unspecified) | 3.67 | 18.5
18 | COc1cnc(C2(O)CCN(C(=O)c3cccnc3)CC2)c(OC)n1 | 0.313 | 17.2
